# In the supplement of paper PMC12282887:
# ± gives the standard deviation of the averaged measurements.
# Legend:
# Assay in all cases: promoter activity interaction Z-score (Lux/OD deviation from empty-vector control); higher = stronger promoter induction by the compound
# [1] = test system: E. coli BW25113 acrABp lux reporter
# Summary of the method: (§1)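 Wild-type E. coli BW25113 and three single-gene deletion strains, each carrying a low-copy luxCDABE promoter reporter, were grown at 37°C in 40 µl LB Lennox per well of a 384-well plate. Every compound was applied at four 1:2 dilutions in biological duplicates, and OD600 and luminescence were read every 30 min for 12 h. Integration covered 0–8 h for wild type and 1–9 h for deletion strains, and wells under 10% of the median growth value were removed. Scores are Z-transformed residuals of growth-normalised luminescence fitted against a control.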
# [2] = test system: E. coli BW25113 micFp lux reporter
# Summary of the method: as §1
# [3] = test system: E. coli BW25113 ompFp lux reporter
# Summary of the method: as §1
# [4] = test system: E. coli BW25113 robp lux reporter
# Summary of the method: as §1
# [5] = test system: E. coli BW25113 soxSp lux reporter
# Summary of the method: as §1
# [6] = test system: E. coli BW25113 tolCp lux reporter
# Summary of the method: as §1
# [7] = 0.64 µg/ml, genetic background: wild type
# [8] = 0.64 µg/ml, genetic background: ΔmarA
# [9] = 0.64 µg/ml, genetic background: Δrob
# [10] = 0.64 µg/ml, genetic background: ΔsoxS
# [11] = 1.3 µg/ml, genetic background: wild type
# [12] = 1.3 µg/ml, genetic background: ΔmarA
# [13] = 1.3 µg/ml, genetic background: Δrob
# [14] = 1.3 µg/ml, genetic background: ΔsoxS
# [15] = 2.6 µg/ml, genetic background: wild type
# [16] = 2.6 µg/ml, genetic background: ΔmarA
# [17] = 2.6 µg/ml, genetic background: Δrob
# [18] = 2.6 µg/ml, genetic background: ΔsoxS
# [19] = 5.1 µg/ml, genetic background: wild type
# [20] = 5.1 µg/ml, genetic background: ΔmarA
# [21] = 5.1 µg/ml, genetic background: Δrob
# [22] = 5.1 µg/ml, genetic background: ΔsoxS
smiles,measurement,setting,value
C[n+]1ccc(-c2cc[n+](C)cc2)cc1 [Paraquat],promoter activity interaction Z-score,[1]; [7],0.0325 ± 0.07
same,promoter activity interaction Z-score,[1]; [8],0.871 ± 1.1
same,promoter activity interaction Z-score,[1]; [9],0.287 ± 0.14
same,promoter activity interaction Z-score,[1]; [10],-0.155 ± 0.38
same,promoter activity interaction Z-score,[1]; [11],-0.0426 ± 0.21
same,promoter activity interaction Z-score,[1]; [12],0.412 ± 0.8
same,promoter activity interaction Z-score,[1]; [13],0.484 ± 0.32
same,promoter activity interaction Z-score,[1]; [14],0.177 ± 0.18
same,promoter activity interaction Z-score,[1]; [15],0.406 ± 0.016
same,promoter activity interaction Z-score,[1]; [16],0.865 ± 0.77
same,promoter activity interaction Z-score,[1]; [17],0.362 ± 0.13
same,promoter activity interaction Z-score,[1]; [18],0.148 ± 0.023
same,promoter activity interaction Z-score,[1]; [19],0.966 ± 0.12
same,promoter activity interaction Z-score,[1]; [20],0.0695 ± 0.017
same,promoter activity interaction Z-score,[1]; [21],1.06 ± 0.54
same,promoter activity interaction Z-score,[1]; [22],0.747 ± 0.85
same,promoter activity interaction Z-score,[2]; [7],0.149 ± 0.24
same,promoter activity interaction Z-score,[2]; [8],1.489 ± 0.0083
same,promoter activity interaction Z-score,[2]; [9],1.28 ± 0.4
same,promoter activity interaction Z-score,[2]; [10],-0.129 ± 0.0025
same,promoter activity interaction Z-score,[2]; [11],0.566 ± 0.14
same,promoter activity interaction Z-score,[2]; [12],2.36 ± 0.1
same,promoter activity interaction Z-score,[2]; [13],2.69 ± 0.87
same,promoter activity interaction Z-score,[2]; [14],-0.0229 ± 0.11
same,promoter activity interaction Z-score,[2]; [15],1.23 ± 0.11
same,promoter activity interaction Z-score,[2]; [16],3.79 ± 0.15
same,promoter activity interaction Z-score,[2]; [17],4.57 ± 1.3
same,promoter activity interaction Z-score,[2]; [18],-0.156 ± 0.22
same,promoter activity interaction Z-score,[2]; [19],3.89 ± 0.099
same,promoter activity interaction Z-score,[2]; [20],5.91 ± 1.2
same,promoter activity interaction Z-score,[2]; [21],8.849 ± 0.017
same,promoter activity interaction Z-score,[2]; [22],-0.509 ± 0.16
same,promoter activity interaction Z-score,[3]; [7],0.528 ± 0.083
same,promoter activity interaction Z-score,[3]; [8],0.49 ± 0.27
same,promoter activity interaction Z-score,[3]; [9],0.489 ± 0.56
same,promoter activity interaction Z-score,[3]; [10],0.272 ± 0.36
same,promoter activity interaction Z-score,[3]; [11],0.484 ± 0.34
same,promoter activity interaction Z-score,[3]; [12],0.321 ± 0.0078
same,promoter activity interaction Z-score,[3]; [13],0.81 ± 0.54
same,promoter activity interaction Z-score,[3]; [14],0.308 ± 0.03
same,promoter activity interaction Z-score,[3]; [15],0.864 ± 0.28
same,promoter activity interaction Z-score,[3]; [16],0.472 ± 0.45
same,promoter activity interaction Z-score,[3]; [17],1.09 ± 0.6
same,promoter activity interaction Z-score,[3]; [18],0.514 ± 0.2
same,promoter activity interaction Z-score,[3]; [19],1.34 ± 0.52
same,promoter activity interaction Z-score,[3]; [20],0.867 ± 0.69
same,promoter activity interaction Z-score,[3]; [21],1.96 ± 1.2
same,promoter activity interaction Z-score,[3]; [22],-2.03
same,promoter activity interaction Z-score,[4]; [7],-0.182 ± 0.091
same,promoter activity interaction Z-score,[4]; [8],0.325 ± 0.15
same,promoter activity interaction Z-score,[4]; [9],0.533 ± 0.16
same,promoter activity interaction Z-score,[4]; [10],0.786 ± 0.081
same,promoter activity interaction Z-score,[4]; [11],0.394 ± 0.0088
same,promoter activity interaction Z-score,[4]; [12],-0.0344 ± 0.25
same,promoter activity interaction Z-score,[4]; [13],0.769 ± 0.054
same,promoter activity interaction Z-score,[4]; [14],1.6 ± 0.18
same,promoter activity interaction Z-score,[4]; [15],0.405 ± 0.13
same,promoter activity interaction Z-score,[4]; [16],-0.176 ± 0.36
same,promoter activity interaction Z-score,[4]; [17],-0.103 ± 0.18
same,promoter activity interaction Z-score,[4]; [18],0.939 ± 0.087
same,promoter activity interaction Z-score,[4]; [19],-1.49 ± 0.031
same,promoter activity interaction Z-score,[4]; [20],-1.22 ± 0.88
same,promoter activity interaction Z-score,[4]; [21],-1.65 ± 0.29
same,promoter activity interaction Z-score,[4]; [22],-2.13
same,promoter activity interaction Z-score,[5]; [7],2.83 ± 0.11
same,promoter activity interaction Z-score,[5]; [8],2.9 ± 0.097
same,promoter activity interaction Z-score,[5]; [9],3.15 ± 0.6
same,promoter activity interaction Z-score,[5]; [10],3.26 ± 0.44
same,promoter activity interaction Z-score,[5]; [11],4.46 ± 0.059
same,promoter activity interaction Z-score,[5]; [12],4.28 ± 0.14
same,promoter activity interaction Z-score,[5]; [13],5.3 ± 1.6
same,promoter activity interaction Z-score,[5]; [14],4.33 ± 0.021
same,promoter activity interaction Z-score,[5]; [15],6.809 ± 0.059
same,promoter activity interaction Z-score,[5]; [16],7.02 ± 1.1
same,promoter activity interaction Z-score,[5]; [17],7.7 ± 0.67
same,promoter activity interaction Z-score,[5]; [18],5.69 ± 0.3
same,promoter activity interaction Z-score,[5]; [19],13.3 ± 0.42
same,promoter activity interaction Z-score,[5]; [20],13.9 ± 0.57
same,promoter activity interaction Z-score,[5]; [21],13.2 ± 0.83
same,promoter activity interaction Z-score,[5]; [22],7.48 ± 0.55
same,promoter activity interaction Z-score,[6]; [7],0.284 ± 0.95
same,promoter activity interaction Z-score,[6]; [8],0.749 ± 0.29
same,promoter activity interaction Z-score,[6]; [9],0.775 ± 0.4
same,promoter activity interaction Z-score,[6]; [10],-0.838 ± 0.78
same,promoter activity interaction Z-score,[6]; [11],-0.11 ± 0.4
same,promoter activity interaction Z-score,[6]; [12],1.44 ± 1.1
same,promoter activity interaction Z-score,[6]; [13],0.62 ± 0.32
same,promoter activity interaction Z-score,[6]; [14],0.0157 ± 0.29
same,promoter activity interaction Z-score,[6]; [15],2.66 ± 0.41
same,promoter activity interaction Z-score,[6]; [16],3 ± 0.23
same,promoter activity interaction Z-score,[6]; [17],2.88 ± 0.087
same,promoter activity interaction Z-score,[6]; [18],-0.245 ± 1.2
same,promoter activity interaction Z-score,[6]; [19],3.73 ± 0.21
same,promoter activity interaction Z-score,[6]; [20],6.42 ± 0.38
same,promoter activity interaction Z-score,[6]; [21],3.99 ± 0.79
same,promoter activity interaction Z-score,[6]; [22],-0.515 ± 0.099
